The target in assay [1] is Cytochrome P450 2C19 (Homo sapiens) (UniProt P33261). Nature of the assay: Cytochrome P450 Family 2 Subfamily C Member 19 (CYP2C19) small molecule antagonists: luciferase reporter qHTS assay (AID 1671197). Note: nearly all actives have a fitted effect of over 65% in size. An outline of the steps:
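Compounds were tested on CYP2C19 activity via proluciferin conversion to luciferin. The 37C, 1 h reaction followed NADPH addition; detection reagent stopped it.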
Background: Reporter assays use an easily measured gene product as a stand-in for the process of interest.

Assay [2] addresses Cytochrome P450 2C9 (Homo sapiens) (UniProt P11712). Description: Cytochrome P450 Family 2 Subfamily C Member 9 (CYP2C9) small molecule antagonists: luciferase reporter qHTS assay (AID 1671198). Note: nearly all actives have a fitted effect of over 50% in size. In outline: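 CYP2C9 activity was measured with a P450-Glo proluciferin substrate. Enzyme–substrate mix was held with compound for 10 min at room temperature, then NADPH regeneration solution was added for 1 h at 37C. Luciferin product was read as luminescence.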

Assay [3] has as its target Cytochrome P450 1A2 (Homo sapiens) (UniProt P05177). Nature of the assay: Cytochrome P450 Family 1 Subfamily A Member 2 (CYP1A2) small molecule antagonists: luciferase reporter qHTS assay (AID 1671199). Note: nearly all actives have a fitted effect of over 50% in size. An outline of the steps:
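Steps: enzyme-substrate mix dispensed; test compounds and furafylline control pinned in; 10 min room temperature; NADPH regeneration solution added, 1 h; reaction stopped with luciferin detection reagent; luminescence read after 20 min.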

In assay [4] the target is Voltage-gated inwardly rectifying potassium channel KCNH2 (Homo sapiens) (UniProt Q12809). Description: Human Ether-a-go-go-Related Gene (hERG) channel small molecule antagonists: fluorescence cell-based qHTS assay (AID 1671200). Note: nearly all actives have a fitted effect of over 50% in size. An outline of the steps: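 In this thallium-flux screen, overnight-cultured U2OS cells bearing the channel are dye-loaded in darkness for an hour, rested 10 min at room temperature, and then monitored kinetically at 480/540 nm for two minutes post-stimulus.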

For assay [5], the target named is Cytochrome P450 3A4 (Homo sapiens) (UniProt P08684). Description: Cytochrome P450 Family 3 Subfamily A Member 4 (CYP3A4) small molecule antagonists: luciferase reporter qHTS assay (AID 1671201). Note: nearly all actives have a fitted effect of over 50% in size. An outline of the steps: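 CYP3A4 activity was followed with a P450-Glo proluciferin substrate. Test compounds in DMSO were preincubated 10 min; NADPH regeneration then ran 1 h, and light output was read 20 min after detection reagent.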

Each structure is given as a SMILES string. “And” between values parts separate entries of the source, which are not always exact repeats. Equal entries are not always repeated. Records with an inconclusive call do not appear. A structure can be active in one record and inactive in another. The source made the active and inactive calls. Calls come from the whole dose curve; as a rule, active = well fitted curve in the direction sought with a large enough effect in the repeat runs; inconclusive = weak or mixed curves; inactive = no such curve, though single readings can be large; an effect the other way counts as inactive or inconclusive.
Potency is the fitted concentration of half-maximal effect.

Chain of Cytochrome P450 1A2 (Homo sapiens) (P05177 whole entry, looked up): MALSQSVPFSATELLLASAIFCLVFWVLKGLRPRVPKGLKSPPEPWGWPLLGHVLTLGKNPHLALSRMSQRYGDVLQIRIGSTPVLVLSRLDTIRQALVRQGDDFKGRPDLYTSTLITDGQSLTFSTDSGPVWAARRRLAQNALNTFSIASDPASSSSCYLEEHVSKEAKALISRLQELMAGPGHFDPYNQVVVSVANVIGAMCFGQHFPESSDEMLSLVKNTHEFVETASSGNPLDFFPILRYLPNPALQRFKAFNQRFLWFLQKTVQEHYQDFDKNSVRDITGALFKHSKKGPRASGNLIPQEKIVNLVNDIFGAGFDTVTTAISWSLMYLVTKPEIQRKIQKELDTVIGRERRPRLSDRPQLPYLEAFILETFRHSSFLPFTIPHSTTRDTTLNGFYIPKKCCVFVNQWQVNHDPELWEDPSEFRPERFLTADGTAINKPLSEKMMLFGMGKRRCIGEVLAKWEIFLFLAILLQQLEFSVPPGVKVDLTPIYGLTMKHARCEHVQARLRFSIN
Chain of Cytochrome P450 3A4 (Homo sapiens) (P08684 whole entry, looked up): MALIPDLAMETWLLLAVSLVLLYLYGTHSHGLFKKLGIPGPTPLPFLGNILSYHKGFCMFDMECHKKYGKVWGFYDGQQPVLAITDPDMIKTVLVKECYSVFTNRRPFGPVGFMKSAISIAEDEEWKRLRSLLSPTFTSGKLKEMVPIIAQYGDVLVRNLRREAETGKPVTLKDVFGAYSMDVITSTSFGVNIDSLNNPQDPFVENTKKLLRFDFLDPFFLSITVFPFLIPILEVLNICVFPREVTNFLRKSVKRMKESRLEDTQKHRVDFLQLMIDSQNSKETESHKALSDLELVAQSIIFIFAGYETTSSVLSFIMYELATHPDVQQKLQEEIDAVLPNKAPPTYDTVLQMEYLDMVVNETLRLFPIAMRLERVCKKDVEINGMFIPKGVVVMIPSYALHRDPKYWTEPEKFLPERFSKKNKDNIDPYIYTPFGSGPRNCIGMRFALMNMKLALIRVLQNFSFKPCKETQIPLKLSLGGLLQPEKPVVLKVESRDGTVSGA
Chain of Voltage-gated inwardly rectifying potassium channel KCNH2 (Homo sapiens) (Q12809 whole entry, looked up): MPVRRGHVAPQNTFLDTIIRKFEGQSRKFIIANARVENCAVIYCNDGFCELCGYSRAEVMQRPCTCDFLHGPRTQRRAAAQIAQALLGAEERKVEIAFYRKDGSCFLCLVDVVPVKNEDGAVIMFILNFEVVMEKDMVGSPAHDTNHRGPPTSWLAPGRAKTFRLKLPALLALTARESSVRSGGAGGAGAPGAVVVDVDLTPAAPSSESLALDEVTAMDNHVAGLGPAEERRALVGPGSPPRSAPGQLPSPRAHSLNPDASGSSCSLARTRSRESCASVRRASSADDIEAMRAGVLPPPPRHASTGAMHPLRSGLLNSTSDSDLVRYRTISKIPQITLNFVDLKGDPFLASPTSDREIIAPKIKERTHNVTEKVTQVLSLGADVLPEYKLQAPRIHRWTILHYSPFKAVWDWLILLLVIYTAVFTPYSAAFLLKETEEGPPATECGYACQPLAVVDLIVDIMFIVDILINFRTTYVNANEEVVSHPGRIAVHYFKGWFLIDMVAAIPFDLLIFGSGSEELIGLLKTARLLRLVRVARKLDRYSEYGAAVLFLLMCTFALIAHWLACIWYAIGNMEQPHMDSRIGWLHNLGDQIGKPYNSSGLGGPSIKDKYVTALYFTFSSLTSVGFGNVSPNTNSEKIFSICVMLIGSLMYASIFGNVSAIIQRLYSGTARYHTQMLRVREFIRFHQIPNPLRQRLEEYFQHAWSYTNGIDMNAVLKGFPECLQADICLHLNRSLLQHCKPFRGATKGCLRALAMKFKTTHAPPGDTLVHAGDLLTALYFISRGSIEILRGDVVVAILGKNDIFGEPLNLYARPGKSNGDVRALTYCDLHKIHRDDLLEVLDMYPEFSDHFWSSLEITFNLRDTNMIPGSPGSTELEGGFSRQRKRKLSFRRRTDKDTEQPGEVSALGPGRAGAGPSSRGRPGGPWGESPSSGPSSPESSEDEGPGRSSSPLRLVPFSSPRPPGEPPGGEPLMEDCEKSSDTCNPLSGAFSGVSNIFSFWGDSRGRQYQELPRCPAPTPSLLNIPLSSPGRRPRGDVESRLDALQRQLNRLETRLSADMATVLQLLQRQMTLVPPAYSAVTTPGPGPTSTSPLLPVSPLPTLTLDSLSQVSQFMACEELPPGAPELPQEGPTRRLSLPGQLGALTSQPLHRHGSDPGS
Chain of Cytochrome P450 2C9 (Homo sapiens) (P11712 whole entry, looked up): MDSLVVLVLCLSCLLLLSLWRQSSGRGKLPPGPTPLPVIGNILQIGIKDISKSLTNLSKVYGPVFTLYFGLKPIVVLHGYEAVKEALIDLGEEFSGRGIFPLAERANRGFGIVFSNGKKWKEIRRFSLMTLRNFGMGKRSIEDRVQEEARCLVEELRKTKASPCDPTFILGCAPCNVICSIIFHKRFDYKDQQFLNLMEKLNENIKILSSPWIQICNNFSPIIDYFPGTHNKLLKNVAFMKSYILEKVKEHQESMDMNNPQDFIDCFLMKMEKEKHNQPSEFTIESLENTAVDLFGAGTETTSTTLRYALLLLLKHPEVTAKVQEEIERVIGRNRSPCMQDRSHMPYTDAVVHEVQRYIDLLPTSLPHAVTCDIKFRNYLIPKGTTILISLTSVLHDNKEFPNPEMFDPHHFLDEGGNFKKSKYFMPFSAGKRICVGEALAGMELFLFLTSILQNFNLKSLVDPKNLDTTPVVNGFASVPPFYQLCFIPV
Chain of Cytochrome P450 2C19 (Homo sapiens) (P33261 whole entry, looked up): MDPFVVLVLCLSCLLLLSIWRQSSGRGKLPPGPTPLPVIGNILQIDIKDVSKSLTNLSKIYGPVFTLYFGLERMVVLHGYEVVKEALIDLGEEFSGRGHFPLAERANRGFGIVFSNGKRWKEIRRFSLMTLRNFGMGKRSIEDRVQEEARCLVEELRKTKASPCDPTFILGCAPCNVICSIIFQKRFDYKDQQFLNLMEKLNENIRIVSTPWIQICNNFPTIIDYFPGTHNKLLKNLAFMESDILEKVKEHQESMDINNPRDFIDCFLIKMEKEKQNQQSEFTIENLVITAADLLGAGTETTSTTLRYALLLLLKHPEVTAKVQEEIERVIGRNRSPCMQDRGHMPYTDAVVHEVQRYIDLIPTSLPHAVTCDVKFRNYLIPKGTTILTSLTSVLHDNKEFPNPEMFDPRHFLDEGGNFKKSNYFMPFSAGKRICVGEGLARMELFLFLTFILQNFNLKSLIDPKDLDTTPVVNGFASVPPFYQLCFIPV

Turning to `CCCCN(CCCC)CC(O)c1cc(Cl)cc2c1-c1ccc(Cl)cc1/C2=C/c1ccc(Cl)cc1` (stereo unspecified), the Potency is 17.4 µM (active) in assay [1], 17.4 µM (active) in assay [2], 16.2 µM (active) in assay [3] and 2.68 µM (active) in assay [4].
Take `CCCCNS(=O)(=O)c1ccc(C)cc1`: the Potency in assay [1] is 5.64 µM (active); in assay [2], 22.4 µM (active); in assay [3] it was 31.7 µM (active). Also, the Potency entry in assay [4] was “inactive”.
For `CC(=O)Oc1cc2c(s1)CCN(C(C(=O)C1CC1)c1ccccc1F)C2` (stereo unspecified), the Potency in assay [1] is 6.92 µM (active); in assay [2], 13.8 µM (active). Also, in assay [3], the Potency entry was “inactive”.
With `Cc1c(F)c(N2CCNC(C)C2)cc2c1c(=O)c(C(=O)O)cn2C1CC1` (stereo unspecified), the Potency entry in assay [1], in assay [2], in assay [3], in assay [4] and in assay [5] was “inactive” throughout.
In the case of `Cc1cc(C)c(/C=C2\C(=O)Nc3ccccc32)[nH]1`, the Potency in assay [1] is 7.76 µM (active); in assay [2] it was 11 µM (active); in assay [3], 1.44 µM (active). Also, the Potency result in assay [4] was “inactive”.
Turning to `CCCCCCCCCCCCOC(=O)c1ccc(O)cc1`, the Potency in assay [1] is 4.02 µM (active); in assay [2], 4.52 µM (active); in assay [3], 12.7 µM (active); in assay [5] it was 35.9 µM (active). Besides, the Potency result in assay [4] was “inactive”.
For the molecule `C=C(CC)C(=O)c1ccc(OCC(=O)O)c(Cl)c1Cl`, the Potency result in assay [1], in assay [3], in assay [4] and in assay [5] was “inactive” in each case. The Potency in assay [2] was 8.88 µM (active) and 5.49 µM (active).
As to `CC(C)=CCC1=C(O)c2ccccc2C(=O)C1=O`, the results for the Potency in assay [1], in assay [2] and in assay [3] were 28.1 µM (active), 31.6 µM (active) and 11.2 µM (active), respectively. The Potency entry in assay [4] and in assay [5] was “inactive” throughout.
With `CC[C@H](C)COC(=O)/C=C/c1ccc(N=Cc2ccc(OC)cc2)cc1`, the Potency in assay [1] was 0.893 µM (active); in assay [2] it was 5.63 µM (active); in assay [3], 5.63 µM (active); in assay [4], 43.6 µM (active).
As to `O=c1[nH]c(=O)n([C@H]2C[C@H](O)[C@@H](CO)O2)cc1F`, the Potency result in assay [1], in assay [2], in assay [3], in assay [4] and in assay [5] was “inactive” each time.
On to `CCCCCC(C)OC(=O)COc1ccc(Cl)c2cccnc12` (stereo unspecified), for which the Potency was 7.96 µM (active) in assay [1]; 11.2 µM (active) in assay [2]; 5.03 µM (active) in assay [3]; 9.77 µM (active) in assay [4]; 12.6 µM (active) in assay [5].
Take `CC1=Nc2ccccc2C1(C)C`: the Potency is 63.4 µM (active) in assay [1], 40 µM (active) in assay [2], 63.4 µM (active) in assay [3] and 63.4 µM (active) in assay [5]. For the same molecule, the Potency entry in assay [4] is “inactive”.
As for `CCc1cccc(CC)c1NC(=O)CN(CC(=O)O)CC(=O)O`, the Potency entry in assay [1], in assay [2], in assay [3], in assay [4] and in assay [5] was “inactive” throughout.
As to `Cc1cc(C(C#N)c2ccc(Cl)cc2)c(Cl)cc1NC(=O)c1cc(I)cc(I)c1O` (stereo unspecified), the values for the Potency in assay [1] and in assay [2] were 8.71 µM (active) and 17.4 µM (active), respectively. Moreover, the Potency entry in assay [3], in assay [4] and in assay [5] was “inactive” throughout.
With `CCCc1ccc(OCC(=O)N2CCN(C(=O)COc3ccc(CCC)cc3OC)CC2)c(OC)c1`, the Potency in assay [1] was 3.47 µM (active); in assay [2], 3.47 µM (active); in assay [4] it was 1.34 µM (active). Moreover, the Potency entry in assay [3] is “inactive”.
With `CC(C)(C)NSc1nc2ccccc2s1`, the Potency in assay [1] was 32.2 µM (active); in assay [2], 16.2 µM (active); in assay [3], 32.2 µM (active). Besides, the Potency result in assay [4] is “inactive”.
In the case of `O=C(/C=C/c1ccc(O)c(O)c1)O[C@@H](C(=O)O)[C@@H](OC(=O)/C=C/c1ccc(O)c(O)c1)C(=O)O`, the Potency entry in assay [1], in assay [2], in assay [3], in assay [4] and in assay [5] was “inactive” in each case.
Turning to `CCN(CCN)c1cccc(C)c1`, the Potency in assay [1] was 7.17 µM (active) and 35.6 µM (active); in assay [2], 40.3 µM (active) and 56.4 µM (active); in assay [3], 11.4 µM (active) and 20 µM (active); in assay [4], 24.5 µM (active); in assay [5], 12.7 µM (active) and 35.6 µM (active).
For the molecule `c1ccc(SSc2ccccc2)cc1`, the Potency in assay [1] is 22.6 µM (active); in assay [2], 31.9 µM (active); in assay [3] it was 3.19 µM (active). Moreover, the Potency entry in assay [4] and in assay [5] was “inactive” in each case.
`Clc1ccnc(Cl)n1`: the Potency result in assay [1], in assay [2], in assay [3] and in assay [4] was “inactive” throughout.
For the molecule `CCN(CC)c1ccc2c(-c3ccc(S(=O)(=O)O)cc3S(=O)(=O)[O-])c3ccc(=[N+](CC)CC)cc-3oc2c1`, the Potency in assay [1] was 92.2 µM (active); in assay [2], 16.4 µM (active); in assay [3], 20.7 µM (active); in assay [5], 14.6 µM (active). Besides, the Potency result in assay [4] is “inactive”.
Consider `Oc1ccccc1O`, for which the Potency in assay [1] was 80.6 µM (active) and inactive. Moreover, the Potency result in assay [2], in assay [3], in assay [4] and in assay [5] was “inactive” throughout.
Consider `COC(=O)Nc1nc2ccc(C(=O)c3ccccc3)cc2[nH]1`, for which the Potency result in assay [1], in assay [2], in assay [4] and in assay [5] was “inactive” in each case. In assay [3], the Potency is 12.9 µM (active).
For `COC1=C(OC)C(=O)C(CCCCCCCCCCO)=C(C)C1=O`, the Potency in assay [1] was 4.9 µM (active); in assay [2] it was 11 µM (active); in assay [3], 15.5 µM (active). Further, the Potency result in assay [4] and in assay [5] was “inactive” each time.
Consider `O=C(O)CCN(C1(C(=O)NO)CCCC1)S(=O)(=O)c1ccc(Oc2ccc(F)cc2)cc1`, for which the Potency result in assay [1], in assay [2], in assay [3], in assay [4] and in assay [5] was “inactive” each time.
Regarding `CC(CO)Oc1ccccc1` (stereo unspecified), the Potency in assay [1] is 36.7 µM (active). The Potency entry in assay [2], in assay [3], in assay [4] and in assay [5] was “inactive” in each case.
Turning to `COc1cc(S(=O)(=O)O)c(C)cc1N=Nc1c(O)ccc2cc(S(=O)(=O)O)ccc12`, the Potency in assay [1] is 79.6 µM (active); in assay [2] it was 39.9 µM (active); in assay [3] it was 35.6 µM (active). For the same molecule, the Potency entry in assay [4] and in assay [5] was “inactive” throughout.
